# High-throughput results deposited in PubChem by several laboratories.
# Rin1-Abl PPI inh: blocks binding of human Rin1 to Abl; P00519+Q13671; TR-FRET Rin1/Abl binding, biochemical; inhibition, % at 7.35 µM; actives 0.4% (n = 360,000); AID 588664; in the data active means inhibition above about 5%, passing the limit was not always enough
# AI-2 QS modul: Vibrio harveyi AI-2 quorum sensing modulation; activity change, % at 7.5 µM; actives 0.4% (n = 300,000); Vibrio harveyi JMH597 AI-2 luminescence/OD600 ratio, 9 h; hits give low values; strain lacks LuxN and CqsS sensors; 0 = neutral-control median; AID 2094; in the data active means activity change below about -75%, passing the limit was not always enough;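 further: luminescence divided by OD600 gain over 9 h not by final OD600 alone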
# sPLA2-III inh: Blocks human group III sPLA2 activity. QFRET BODIPY PC-A2 liposome hydrolysis, fluorescence. inhibition, % at 12.2 µM. AID 743126. Q9NZ20. actives 0.56% (n = 370,000);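 active means inhibition above mean plus 3 SD of compounds lying within the high and low control bounds, cut at about 19% in these data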;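 further: 0% = median of test compound wells and 100% = no enzyme DMSO wells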
# Target sequence (Q9NZ20 whole entry, looked up): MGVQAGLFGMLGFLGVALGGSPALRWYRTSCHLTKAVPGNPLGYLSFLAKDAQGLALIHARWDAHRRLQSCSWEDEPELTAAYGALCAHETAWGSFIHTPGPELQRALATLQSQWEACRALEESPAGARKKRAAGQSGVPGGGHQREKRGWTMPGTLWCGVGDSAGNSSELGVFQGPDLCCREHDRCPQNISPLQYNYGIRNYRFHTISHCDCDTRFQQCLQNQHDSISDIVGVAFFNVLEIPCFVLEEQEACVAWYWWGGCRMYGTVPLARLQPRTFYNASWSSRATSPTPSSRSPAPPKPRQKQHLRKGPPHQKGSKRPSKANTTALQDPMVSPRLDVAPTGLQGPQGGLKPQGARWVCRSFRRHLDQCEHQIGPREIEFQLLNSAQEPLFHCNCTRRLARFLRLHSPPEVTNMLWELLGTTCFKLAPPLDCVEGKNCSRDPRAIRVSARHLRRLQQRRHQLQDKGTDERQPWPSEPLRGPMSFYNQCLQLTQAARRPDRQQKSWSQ
# ARNT TACC3 PPI: ARNT/TACC3 interaction disruption | Q9Y6A5 | AlphaScreen His-ARNT PAS-B/GST-TACC3 binding, luminescence; TACC3 fragment carries E629A point mutation | inhibition, % at 9.99 µM | actives 0.66% (n = 390,000) | AID 623870;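 active means mean inhibition of replicates at least 50% and at least half of replicates each reaching 50%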;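 further: 0% = complete ARNT plus TACC3 wells and 100% = ARNT alone without TACC3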
# ARNT Alpha ctr-1: AlphaScreen artifact in ARNT/TACC3 counter-screen. actives 50% (n = 1,200). AC50, µM (doses to about 68 µM), without a hit: at the highest dose activity change, negative = signal decrease. His-ARNT PASB-GST AlphaScreen artifact counter-screen, luminescence. shares compounds with ARNT TACC3 PPI;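 active means every separate test run was called active for a drop in luminescence, with AC50 within twice the top valid dose, actives reach about 71 µM in these data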
# ARNT Alpha ctr-2: AlphaScreen artifact flagged for ARNT-TACC3 inhibitors | actives 70% (n = 45) | AC50, µM | Dual-tagged His-ARNT PASB-GST AlphaScreen artifact counter-screen | shares compounds with ARNT TACC3 PPI;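 active means luminescence drop, with half-maximal potency fitted within twice the sample's top valid dose, cut at about 70 µM in these data; inactive means the rest, including signal moving the wrong way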
# hGIII sPLA2 conf: human GIII-sPLA2 inhibition, confirmation; inhibition, % at 12.2 µM; recombinant hGIII-sPLA2, BODIPY PC-A2 QFRET fluorescence; AID 743280; shares compounds with sPLA2-III inh; actives 34% (n = 2,000);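 active means mean inhibition across triplicates above the hit cutoff set in the earlier primary screen, cut at about 19% in these data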;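 further: 0% = enzyme with DMSO and 100% = DMSO wells lacking enzyme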
# 535nm interf: counter-screen for HGIII-sPLA2 inhibitors: 535nm fluorescence interference; inhibition, % at 12.2 µM; actives 8.5% (n = 2,000); shares compounds with sPLA2-III inh; AID 743282; BODIPY FL product fluorescence interference, QFRET;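 active means average inhibition above the solvent-only control mean plus 3 SD, cut at about 6% in these data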;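 further: 0% = DMSO with substrate plus product and 100% = DMSO with substrate alone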
# 535nm interf DR: 535nm optical interference dose response, HGIII-sPLA2 counter-screen. shares compounds with sPLA2-III inh. BODIPY FL product fluorescence interference, cell-free. IC50, µM. 240 tested, under 10 active;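 active means IC50 at or below 10 µM; inactive means IC50 above 10 µM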
# * marks the source's active call; other numbers are inactive results; . = no result given; + = active, no number; [ ] = another dose, or the depositor's remark. Rows were chosen to be rich in hits. Some 1.5% of all compounds tested hit in one or more screens of this group.
SMILES,Rin1-Abl PPI inh,AI-2 QS modul,sPLA2-III inh,ARNT TACC3 PPI,hGIII sPLA2 conf,535nm interf,others
NC(=S)N/N=C1\CCSc2ccc(Cl)cc21,0,22,30*,4,15,-6,
CCOC(=O)CCCCCC(=O)Nc1ccc2c(c1)C(=O)N([C@@H](C)CO)C[C@H](C)[C@H](CN(C)C(=O)Nc1ccc(C(F)(F)F)cc1)OCCCC[C@H](C)O2,0,.,-12,.,.,.,
Cc1ccc(C)c(N2CCN(CC3CCCCC3)CC2)c1,0,6,21*,-12,15,-12,
CC(=O)Nc1ccc(CNc2nc(NC(C)C)nc3ccsc23)cc1,0,.,5,.,.,.,
COC(=O)c1ccc(Cl)c(NC(=O)CSc2nnc(-c3ccncc3)o2)c1,0,14,2,0,.,.,
S=C(NCc1ccccc1)N/N=C/c1cccs1,0,1,8,9,.,.,
CC(=O)c1ccc(NC(=O)CNCc2cccs2)cc1,-2,-11,2,-11,.,.,
CCOCCCn1c(SC(C(=O)Nc2cc(C)ccc2C)c2ccccc2)nnc1-c1ccc(Cl)cc1 (stereo not drawn),1,18,20*,-6,-8,-5,
CC(C)C[C@H](NC(=O)c1[nH]cnc1C(=O)N[C@@H](C)C(=O)OC(C)(C)C)C(=O)OC(C)(C)C,-1,7,23*,23,-10,-30,
Oc1c(C(Nc2ccccn2)c2cccnc2)cc(Cl)c2cccnc12 (stereo not drawn),0,-71,22*,57*,22*,-12,ARNT Alpha ctr-1=15µM*
[N-]=[N+]=NCc1ccccc1C[C@]1(C(=O)N2CCOCC2)COC(c2ccc(OCCCO)cc2)=N1,.,.,.,10,.,.,
CCNC(=O)c1cc2ccccc2o1,-4,11,2,-1,.,.,
O=C(NC1Cc2ccccc2C1)c1cc(-c2ccccc2)on1,.,.,.,.,.,.,ARNT Alpha ctr-1=1%[38 µM]
C=CCN=c1scc(-c2ccc(F)cc2)n1/N=C/c1ccccn1,-1,12,5,31,.,.,
Cc1c(Cl)c(C(=O)NNC(=S)Nc2ccccc2)nn1C,1,-1,29*,.,46*,0,535nm interf DR=>122
CCOC(=O)N1CCN(C(=O)C[C@H]2C[C@@]3(C(=O)OC)C(=C[C@H](C4CCCC4)O[C@@H]3C)N(Cc3ccc(Cl)cc3Cl)C2=O)CC1,.,.,-14,.,.,.,
COc1ccccc1-c1cnc2c(c1)C(=O)N([C@@H](C)CO)C[C@@H](C)[C@H](CN(C)C(=O)c1ccncc1)O2,.,.,.,-9,.,.,
O=C(NCC[C@@H]1CC[C@H](NS(=O)(=O)c2ccccc2)[C@H](CO)O1)c1ccccc1F,.,.,.,-1,.,.,
Cc1ccc(CNC(=O)NCc2ccccc2)cc1,-2,-49,-5,0,.,.,
CC1CCN(CCCCOc2ccc(Br)cc2)CC1,-1,4,20*,4,4,-14,
COC(=O)c1cc(CSC(=N)N)ccc1OCCC(C)C,2,23,21*,-4,29*,-13,
Cc1ccc(OCCC(=O)OCC(=O)Nc2ccc(F)cc2)cc1,-3,12,0,.,.,.,
OC1c2cc(Br)ccc2N=C2CCCCCN21 (stereo not drawn),0,.,20*,.,-3,-7,
CC(C)(C)c1ccc(CNc2nc(-c3ccccn3)nnc2-c2ccccc2)cc1,.,.,40*,.,9,-36,ARNT Alpha ctr-1=3.7µM*
c1ccc(CCCc2nc(-c3cccnc3)no2)cc1,-1,-62,-2,2,.,.,
SMILES,Rin1-Abl PPI inh,AI-2 QS modul,sPLA2-III inh,ARNT TACC3 PPI,hGIII sPLA2 conf,535nm interf,others
Cc1nnc(Nc2ccc(F)cc2)c2ccccc12,-1,12,8,26,.,.,
Cc1ccc(SCc2nc(N)nc(Nc3ccccc3C)n2)c(C)c1,-2,9,-11,3,.,.,
Oc1ccc(Oc2ccccc2F)c2cccnc12,.,.,25*,.,26*,-2,
CCCC(=O)NC(c1ccccc1)c1ccc2cccnc2c1O (stereo not drawn),4,.,29*,61*,17,-11,ARNT Alpha ctr-1=28µM*
CCOC(=O)CCC(NC(=O)CCCC(=O)NC(CCC(=O)OCC)C(=O)OCC)C(=O)OCC (stereo not drawn),2,-1,22*,-3,1,-6,
O=C(Nc1nc(-c2ccccn2)cs1)c1ccco1,1,32,20*,59*,2,-1,ARNT Alpha ctr-1=26µM*;ARNT Alpha ctr-2=9.8*
Oc1ccccc1C=NNC(=S)Nc1ccc(F)cc1,-1,.,32*,+,33*,13*,
O=C(C[C@H]1C[C@H]2c3cc(NC(=O)CC4CC4)ccc3O[C@H]2[C@@H](CO)O1)NCc1ccncc1,.,.,.,1,.,.,
CCCCCNC(=O)C(c1cccc2ccccc12)n1c(=O)c(-c2ccco2)nc2ccccc21 (stereo not drawn),.,.,22*,.,7,-14,
O=C(CN1CCN(C2CCCCC2)CC1)NCCC1=CCCCC1,2,-3,20*,-1,4,-19,
O=c1[nH]c2ccccc2c(O)c1SCCO,0,9,-3,.,.,.,
COC(=O)C[C@H]1CC[C@@H]2[C@@H](COc3ccc(NC(=O)c4ccno4)cc3C(=O)N2C)O1,.,.,20*,.,5,-3,
NS(=O)(=O)c1cccc(NC(=O)c2cccs2)c1,-1,20,21*,-10,3,-4,
Cc1ccc(S(=O)(=O)N(C)C[C@@H]2OCCCC[C@@H](C)Oc3ccc(NC(=O)NC4CCCCC4)cc3C(=O)N([C@@H](C)CO)C[C@@H]2C)cc1,.,.,.,13,.,.,
COc1ccc(/C=C/C(=O)NC(=S)NNC(=O)c2cccnc2)cc1,-5,-2,17,.,.,.,
